Inconclusive results are not listed. Active and inactive are the calls of the source. Calls follow the shape of the dose curve; as a rule, active = well fitted cell-killing curve with a large enough effect; inconclusive = small, poorly fitted or top-dose-only effect, or effect the other way; inactive = flat fitted curve, though single readings scatter.
% is scaled to controls: 0 for no effect and ±100 for the full control effect; potency is read from the fitted curve at half-maximal effect.

The nature of the assay: MultiTox-Fluor Cytotoxicity Assay - LYMP1-002 - Live Cells (AID 955).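 Also: cells exposed to compound for 16 hours.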 To be noted: LYMP1-002 lymphoblastoid live-cell protease fluorescence viability; series mostly up to 46.1 µM; viability change, negative = cytotoxic: at the top concentration. Put shortly:
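After 16 h compound exposure at 37 C, live LYMP1-002 lymphoblastoid cells (2500/well) were quantified by cleavage of cell-permeant GF-AFC substrate, read at 405/510 nm after 60 min. Concentration-response fitted with Hill equation for AC50.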
For `Cc1cc(Nc2ccc(O)cc2)ccc1N`, the “viability change, negative = cytotoxic” value is -5.79% (inactive).
The same measure, in the same setting: with `CN(C)c1ccc(C2(c3ccc(N(C)C)cc3)OC(=O)c3cc(N(C)C)ccc32)cc1` the figure was 16.7% (inactive).
On to `CO[C@H]1/C=C/O[C@@]2(C)Oc3c(C)c(O)c4c(O)c(c5c(c4c3C2=O)NC2(CCN(CC(C)C)CC2)N=5)=NC(=O)/C(C)=C\C=C\[C@H](C)[C@H](O)[C@@H](C)[C@@H](O)[C@@H](C)[C@H](OC(C)=O)[C@@H]1C`, for which the “viability change, negative = cytotoxic” value was -23.3% (inactive).
Same read-out and setting: next, `O=C(OCC(COC(=O)c1ccccc1)(COC(=O)c1ccccc1)COC(=O)c1ccccc1)c1ccccc1`: 7.1% (inactive); `ClC1=C(Cl)C(Cl)(Cl)C(Cl)=C1Cl`: 7.87% (inactive).
For `CC(=O)Nc1ccc(C(=O)CCl)cc1`, the Potency was 12.6 µM (active).
For the compound `c1ccc2c(c1)-c1cccc3c1c-2cc1ccccc13`, the “viability change, negative = cytotoxic” value was 11.9% (inactive).
Still for that read-out and setting: with `O=C=Nc1ccc(Cc2ccc(N=C=O)cc2)cc1` the figure was -0.299% (inactive).
Same read-out and setting: next, `O=[N+]([O-])c1cc([N+](=O)[O-])c2ccc(S(=O)(=O)O)cc2c1O`: -19.6% (inactive).
For `Cc1cc(O)c(C(C)(C)C)cc1Sc1cc(C(C)(C)C)c(O)cc1C`, the Potency was 25.1 µM (active).
Same read-out and setting: next, `CCC(C)Nc1ccc(NC(C)CC)cc1` (stereo not drawn): 10 µM (active); `CNc1ccc(O)cc1`: 12.6 µM (active).
Same read-out and setting: with `C=CC(=O)OCCOCCOC(=O)C=C` the figure was 15.8 µM (active).
Regarding `O=C1OC2(c3cc(Br)c(O)c(Br)c3Oc3c2cc(Br)c(O)c3Br)c2c(Cl)c(Cl)c(Cl)c(Cl)c21`, the “viability change, negative = cytotoxic” value was -17.9% (inactive).
On the same count and under the same terms, next, `c1ccc2c(c1)ccc1cc3c(ccc4ccccc43)cc12`: 7.52% (inactive); `C/C=C1\C(=O)C[C@H]2[C@@H]3CCC4=CC(=O)CC[C@]4(C)[C@H]3CC[C@]12C`: -21.1% (inactive).
Still for that read-out and setting: next, `C=C(C)c1ccccc1`: 5.17% (inactive); `Cc1ccc(S(=O)(=O)Oc2ccc(N=Nc3ccc(-c4ccc(N=Nc5c(O)ccc6cc(S(=O)(=O)O)cc(S(=O)(=O)O)c56)c(C)c4)cc3C)cc2)cc1`: -24.6% (inactive).

Source of the values: PubChem BioAssay (NCATS).
